# From ChEMBL document CHEMBL3988442, “University of Dundee, Small-Polar-MMV Screening Library” (2021)
# Hit rate of the full screen: of about 48,000 compounds, about 13,000 (27%) showed an effect of 50% or more. This is one part of the list.
# Test system: Wolbachia pipientis
# Experiment: Anti-Wolbachia Cell-Based Screen
# Format: functional
# Set-up: scale not given: in the data most compounds retested in dose-response had high values
# Details: 5 µM
row,Compound,Percent Effect
1,COc1cc(C)c(CN2CCC3(CC2)[C@H](O)C[C@@H]3OCCN)cc1C,3.65%
2,Cc1ccc(N2CCc3ncnc(C4CC4)c3CC2)nn1,109.7%
3,CCn1cc(-c2nn3c(C(F)(F)F)nnc3s2)cn1,71.37%
4,CN(C)C(CNC(=O)NCc1ccco1)c1cccs1 (stereo unspecified),6.587%
5,COc1ccccc1C1(C(=O)N2CCN(CC(C)O)CC2)CC1 (stereo unspecified),-12.51%
6,c1ccc(CN2C[C@H]3CC[C@@H]2CN(Cc2nnc(C4CC4)o2)C3)cc1,2.015%
7,COCCCN1CC2(CCN(C(=O)Cc3csc(C)n3)CC2)CC1=O,-10.63%
8,Cc1nccn1C1CCCN(C(=O)CCc2nc(C(C)C)no2)C1 (stereo unspecified),10.57%
9,CCOCC1CN(Cc2cnn(C)c2)Cc2ncn(CC3CC3)c21 (stereo unspecified),-8.097%
10,CN(C)C(=O)N1CC[C@@H](O)[C@@H]1Cc1ccccc1,109.4%
11,CCN(CC(=O)NC)C(=O)c1csc(Cc2ccccc2)n1,-20.14%
12,CN(C)c1nc(N)nc(CN2CCCC(c3ccccc3)CC2)n1 (stereo unspecified),-22.19%
13,Cc1ccc2ncnc(N3CCOCC3c3c(C)nn(C)c3C)c2c1 (stereo unspecified),-2.563%
14,CCc1ncncc1C(=O)N1CCN(Cc2c(C)noc2C)CC1,-0.7919%
15,O=C(CCNC(=O)c1ccoc1)Nc1cccc(F)c1,8.68%
16,CCOCc1ccc(NC(=O)NC2CCCn3nc(CC)nc32)cc1 (stereo unspecified),-7.286%
17,Cc1cnn(CC2CCCCN2C(=O)c2ccc3nnc(C)n3c2)c1 (stereo unspecified),-9.496%
18,CC(C)Nc1nc(O)cc(C2CC(=O)N(C3CCCCC3)C2)n1 (stereo unspecified),137.6%
19,CS(=O)(=O)N1CCOCC2(CCN(Cc3ccc[nH]3)CC2)C1.O=C(O)C(F)(F)F,-6.777%
20,COCc1noc(-c2ccc(N(C)Cc3ncccc3C)nc2)n1,79.04%
21,Cc1nnc([C@@H]2CC[C@@H]3[C@@H](CCN3C3CCC3)O2)o1,107.1%
22,CN(C)CC1CN(Cc2ccsc2)Cc2nccn2C1.O=C(O)C(F)(F)F.O=C(O)C(F)(F)F (stereo unspecified),-11.98%
23,CCC(CO)N(Cc1ccco1)C(=O)c1ccccc1NC (stereo unspecified),-1.044%
24,Cc1ncncc1-c1ccnc(NC(C)C)n1,107.6%
25,Fc1cnc(N2CCC3(CC2)CC(OCc2cccnc2)CO3)nc1.O=C(O)C(F)(F)F.O=C(O)C(F)(F)F (stereo unspecified),-2.608%
26,O=C(c1ccnnc1)N1CC[C@@H](O)[C@@H]1Cc1ccccc1,101.5%

row,Compound,Percent Effect
1,COCCN1CCC2(COCc3c(C)nc(N4CCOCC4)nc32)C1.O=C(O)C(F)(F)F (stereo unspecified),8.185%
2,CCN(CCC(F)(F)F)S(=O)(=O)c1cccc(F)c1C#N,-15.21%
3,Fc1ccc(CN2CCC3(CC2)CN(c2ccccn2)CCO3)cc1.O=C(O)C(F)(F)F.O=C(O)C(F)(F)F,-6.002%
4,Cc1nc(C2(O)CCCNCC2)sc1CCOc1ccc(Cl)cc1.Cl (stereo unspecified),-4.713%
5,Cc1cnn(C2CN(CC(=O)NCCc3ccccc3)C2)c1,-5.59%
6,CN(C)C(=O)CN1CCN(c2ccnc3c(F)ccc(F)c23)CC1,6.891%
7,c1cncc(CNC2CCc3ncnn3C2)c1 (stereo unspecified),100.1%
8,CN1CCC(NCC2(O)CCCN(Cc3ccccc3F)C2=O)CC1 (stereo unspecified),-22.31%
9,CN(CC(=O)Nc1cccnc1)CC1CCCN1c1cccnn1 (stereo unspecified),-11.55%
10,COc1ccc(Cl)cc1NCC(=O)N(Cc1ccccn1)C1CC1,-7.935%
11,Cc1nc(C)n(CC2CCCN(Cc3cccc(C(N)=O)c3)C2)n1 (stereo unspecified),133.9%
12,Cc1cc(C)n(CCN2CCN(C(=O)c3ccc(Br)o3)CC2)n1,17.42%
13,Cc1cccc(Oc2ccccc2CNC(=O)C2CCC(=O)NC2)c1 (stereo unspecified),96.69%
14,O=C(CCc1ccccc1)N1CC(n2cncn2)C1,125.3%
15,Cc1ocnc1C(=O)N1CCCN(Cc2cscn2)CC1,126.9%
16,Cc1cc(C(=O)NCCN2CCCCCC2)nn1C(C)(C)C,99.33%
17,CCNc1cc2c(nn1)CCN(C(=O)c1cccc3c1OCCO3)C2,1.992%
18,Cc1nn(CC(=O)N2CCCN(c3cccnn3)CC2)c(C)c1Cl,1.564%
19,Cc1cc(C(=O)N2CC[C@H](OCC3CC3)[C@@H]2Cc2cccnc2)no1,-4.828%
20,O=C(NC[C@@H]1C[C@@H]2CN(C(=O)CO)C[C@H]2O1)c1ccsc1,119.3%
21,CC(C)(C)c1cn2c(n1)C(CNCc1cnn3ccccc13)CCC2 (stereo unspecified),3.116%
22,Fc1ccc(C(CNc2ccncn2)N2CCCCC2)cc1 (stereo unspecified),113.6%
23,COc1ncc(-c2c(C#N)c(N)nc3c2CCc2[nH]ccc2-3)cn1,-13.65%
24,CCN(CC)c1ncc(Cl)c(C(=O)NC2CCc3nccn3C2)n1 (stereo unspecified),-2.888%
25,O=C(N[C@@H]1CNCCC[C@H]1O)c1ccc(OCc2ccccc2)cc1,-1.908%
26,CC1COCCN1C(=O)NCCn1ccnc1 (stereo unspecified),4.662%

row,Compound,Percent Effect
1,O=c1cc(CN2CCCC2)nc2n1CCCN(CC1CCOCC1)C2,2.964%
2,O=C(CSC1=NS(=O)(=O)c2cc(F)ccc2N1)Nc1cccc(Cl)c1,1.822%
3,CN(Cc1cccs1)C(=O)CN(C)C1CCc2ccccc21 (stereo unspecified),8.524%
4,Cc1ccsc1C(=O)N1CCc2ncc(Cn3cccn3)n2CC1,-18.82%
5,CC(C)Oc1ncc(C(=O)N2CCc3ccc(O)cc3C2)cc1Cl,-26.56%
6,CCOc1cc(CN2CCCC2)ccc1Oc1cccc(C#N)n1,-4.025%
7,O=S(=O)(Nc1ccc(N2CCOCC2)cn1)c1cccc(F)c1,2.193%
8,CC(C)c1ccc(OCCC(=O)N(C)CC(N)=O)cc1,4.31%
9,Cc1cc(C(=O)N2CCc3c(CN(C)C(C)C)n[nH]c3C2)[nH]n1,101.7%
10,Cc1c[nH]c(C2CCCN(Cc3cccc(C(=O)O)c3)C2)n1 (stereo unspecified),79.24%
11,Cn1ccnc1CCNS(=O)(=O)Cc1cccc(C#N)c1,3.021%
12,Nc1nccc(C2CCCN2CCc2ccccc2)n1 (stereo unspecified),168.1%
13,CCN(Cc1cnn(C)c1)S(=O)(=O)c1ccc(NC(=O)C(C)(C)C)cc1,-17.75%
14,CCc1cnc(CN2CCC(O)(c3cc(OC)cc(OC)c3)CC2)o1,-1.491%
15,COCCN1CC2(CCCN(C(=O)CCCc3cccs3)C2)CCC1=O (stereo unspecified),-3.205%
16,c1cncc(O[C@H]2COCCN(C3CCC3)C2)c1,-11.18%
17,OC(CN1CCN(CC2CCCCC2)CC1)c1ccccc1 (stereo unspecified),21.16%
18,Cc1ncc(CNC2CC(=O)N(CCc3cccc(Cl)c3)C2)n1C (stereo unspecified),82.2%
19,Cc1cc(C(=O)N2CCc3[nH]nc(-c4ccc5c(c4)OCO5)c3C2)no1,-8.548%
20,CC(C(=O)N1CCn2cncc2C1)N1CCCC1 (stereo unspecified),4.282%
21,O=C(O)C(F)(F)F.O=C(c1ccsc1)N1CCO[C@@H]2CN(Cc3cccs3)C[C@@H]2C1,14.76%
22,CC(NC(=O)N(C)CCCOc1ccc(F)cc1)c1nncn1C (stereo unspecified),8.721%
23,O=C(c1cccs1)N1CCc2nnc(COc3cncnc3)n2CC1,6.421%
24,Cc1ccc2nc(C3CCCN(CC(C)C)C3)nc(O)c2c1 (stereo unspecified),109.3%
25,CCOC(=O)C(C)Nc1cccc(COCc2ccco2)c1 (stereo unspecified),114.3%
26,COc1cccc(CNc2c(C)nn(C(C)C)c2C)c1.Cl,-5.673%

row,Compound,Percent Effect
1,Cc1ccc(NC2CCN(C(=O)c3cccc4ncccc34)CC2)nn1,0.6647%
2,C[C@@H]1CN(Cc2ccncc2)C[C@@]1(O)C1CC1,102.1%
3,O=C(O)c1cccc(CC2CCN(c3ncc(F)cn3)CC2)c1,5.737%
4,CCOC(C)c1noc(CN2CCCN(c3ccccn3)CC2)n1 (stereo unspecified),3.417%
5,CC(=O)Nc1ccc(Oc2cccc(CN3CCCC3)c2)cc1,-8.686%
6,O=C(NCCCN1CCOCC1)c1cc(-c2ccccc2)[nH]n1,93.89%
7,CCc1[nH]n(C)c(=N)c1-c1ccc2c(c1)OCO2,-3.293%
8,N#Cc1ccc(C(=O)N2CCn3c(Cn4cccn4)cnc3C2)cc1.O=C(O)C(F)(F)F,-19.27%
9,N#Cc1ccccc1CN1C[C@@H]2CC[C@H](C1)N(CC1CC1)C2=O,-10.09%
10,O=C(NC1CC1)[C@@H]1CCO[C@@H]2CCN(C3CCOCC3)C[C@@H]21.O=C(O)C(F)(F)F,-4.22%
11,O=C1NCCCc2[nH]c(Cc3cccc(F)c3)nc21,-0.783%
12,COc1cccc(-c2noc(-c3ccc(NCC(C)O)nc3)n2)c1OC (stereo unspecified),-13.68%
13,Cc1nc(C)c(C)c(NCCSc2ccccn2)n1,-2.821%
14,O=C(NCc1nnc2n1CCCCC2)N1CCC2(CCCCC2)C1,-0.2574%
15,COCCSc1ccc(-n2cccn2)nn1,0.3938%
16,CC(C)c1nccn1CCCNC(=O)c1ccc(-c2cccnc2)nc1,8.791%
17,COCCn1ccc2cc(C(=O)N3CCN(S(C)(=O)=O)CC3)ccc21,125.8%
18,Cc1nnc(NC(=O)NCc2ccc(N3CCOCC3)nc2)s1,89.19%
19,O=S(=O)(Cc1ccccc1)NC[C@H]1Cn2ccnc2CO1,-7.74%
20,COCCO[C@H]1CCN(c2ccc(C)nn2)[C@H]1Cc1cnn(C)c1,102.2%
21,COc1ccc2[nH]cc(C(=O)N3C[C@@H](O)[C@H](NS(C)(=O)=O)C3)c2c1,146.2%
22,CN(C)C(=O)Cc1ccc(NCc2nccn2C)cc1,-22.63%
23,CC(C)NC(=O)[C@H]1CCS(=O)(=O)[C@@H]2CN(c3ncccn3)C[C@H]12,-3.711%
